Data published in PubChem BioAssay AID1159580 (chemical genetic matrix, 2015).
The whole screen tested about 5,500 compounds, of which about 2,000 (36%) were called active. About 18% were inconclusive and are not listed. No stated cut-off is given here; in the data, active means normalized growth mostly below about 0.91 (no sharp cut-off); inconclusive means no clear call, values can overlap the other calls; inactive means mostly above about 0.92. Some of the results follow.

Test: chemical genetic growth profiling, strain panel (AID 1159580);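 further: tested at 20 µM; growth read once vehicle control cultures reached saturation at 30 °C; 1 = growth at the plate median or of vehicle wells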
Settings: S. cerevisiae deletion strains, growth OD

Measured: normalized growth

CCCN1CC(CSC)CC2c3cccc4[nH]cc(c34)CC21 (stereo not drawn)
inactive: locus YAL040C, strain CLN3, stronger effect = lower value 1 | locus YCL061C, strain MRC1 (second series), stronger effect = lower value 0.998 | locus YDR150W, strain NUM1, stronger effect = lower value 0.997 | locus YDR363W, strain ESC2, stronger effect = lower value 0.989 | locus YER002W, strain NOP16, stronger effect = lower value 1.01 | locus YGR078C, strain PAC10, stronger effect = lower value 1.01 | locus YMR307W, strain GAS1, stronger effect = lower value 0.999 | locus YNL128W, strain TEP1, stronger effect = lower value 1.02 | locus YNL153C, strain GIM3, stronger effect = lower value 0.998 | locus YNL175C, strain NOP13, stronger effect = lower value 1.02 | locus YNL197C, strain WHI3, stronger effect = lower value 1.01 | locus YNL224C, strain SQS1, stronger effect = lower value 1.08 | locus YOR083W, strain WHI5 (second series), stronger effect = lower value 1.02
